Drawing on PubChem BioAssay AID1259240 (Keith Lab, Institute of Cancer Science, University of …, 2017), this text covers fold change for 23 compounds.

Values without a mark were called inactive. Active and inactive are the calls of the source. Cut-off read from the data, not from the text of the source: active = fold change mostly below about -2 (no sharp cut-off); inactive = mostly above about -1.8.

The assay in a line: TERT promoter activity modulators, primary screen, cell-based, luciferase reporter, human (AID 1259240). As to conditions: A2780 TERT promoter luciferase reporter, 16 h; at 20 µM, fold versus average of vehicle-only wells.
`COc1ccc(-c2noc(-c3cc(OC)c(OC)cc3OC)n2)cc1`: the fold change was 1.46.

With `CC(C)C(C(=O)O)N1C(=O)/C(=C/c2cccs2)SC1=S` (stereo not drawn), the fold change was -3.32 (active).

With `CCc1ccc(CNc2ccc3c(c2)ncn3C(C)C)cc1`, the fold change was -2.78 (active).

On to `COc1ccc2nc(C)c(C(=O)OCCN(C)C)cc2c1`, for which the fold change was 1.5.

For `O=C(Cn1c(=O)oc2cc(S(=O)(=O)NC3CCCC3)ccc21)N1CCCC1`, the fold change is -1.19.

As to `O=C(CCCc1nnc2n3nc(-c4ccccc4)nc3c3ccccc3n12)NCC1CCCO1` (stereo not drawn), the fold change was 1.2.

With `CC(Sc1nc(-c2ccco2)nc2c1c(=O)n(C)c(=O)n2C)C(=O)O` (stereo not drawn), the fold change was 1.38.

Consider `CCOC(=O)N1CCC(Nc2c(N3CCN(c4ccccc4F)CC3)c(=O)c2=O)CC1`, for which the fold change is -1.13.

As for `c1nc(N2CCOCC2)c2sc3nc(N4CCOCC4)c4c(c3c2n1)CCCC4`, the fold change was -1.09.

As for `CCN1C(=O)N(CC)C2C1N(C(C)=O)C(=O)N2C(C)=O` (stereo not drawn), the fold change is -1.76.

Take `CCCn1c(NCc2cccs2)nc2ccccc21`: the fold change was 1.22.

For `Cc1cc(C)n(-c2nc3ccccc3n3cnnc23)n1`, the fold change was -1.18.

`CN1C(=O)/C(=C/c2cn(CC(N)=O)c3ccccc23)c2ccccc21`: the fold change was 1.5.

As for `CCC(CC)COC(=O)C1=C(C)NC(=O)CC1c1ccccc1C` (stereo not drawn), the fold change was 1.08.

On to `COC(=O)c1ccc(-c2nn(C)c(=O)c3ccccc23)cc1`, for which the fold change was -1.09.

On to `Cc1nc2cc(-c3cccc(F)c3)nn2c(C)c1CCC(=O)N1CCc2ccccc21`, for which the fold change is -2.84 (active).

Regarding `CCOC(=O)C1CCN(c2c(N3CCC(C(=O)OCC)CC3)c(=O)c2=O)CC1`, the fold change is 1.06.

On to `CCOC(=O)C1=C(CS(=O)(=O)c2ccc(C)c(C)c2)NC(=O)NC1c1ccc(Cl)cc1` (stereo not drawn), for which the fold change is 1.11.

Consider `O=S(=O)(c1cccc(-c2cn3ccccc3n2)c1)N1CCCCC1`, for which the fold change is -1.03.

With `CC(C)(C)OC(=O)CN1C(=O)c2ccccc2S1(=O)=O`, the fold change was 1.98.

For `CCc1cccc(Nc2nc3ccccc3n3nnnc23)c1`, the fold change is -12.7 (active).

With `Cc1ccn2c(NC(=O)C(C)C)c(-c3ccc(F)cc3)nc2c1`, the fold change was -1.4.

For the compound `O=C(C1CCN(S(=O)(=O)c2cccc3cccnc23)CC1)N1CCn2c1nc1ccccc12`, the fold change is 1.05.
